Reference: the supplement of paper PMC6555819

Assays:
Assay in all cases: PBM binding z-score (relative to random genomic background probes); higher = stronger binding; sequences stand for … in GC…GCGATTGACAGCGTAGAATGAAGG
[1] = test system: FXR:RXRa (NR concentration 270 nM, RXRa partner concentration 90 nM)
Outline: (§1)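 Each nuclear receptor dimer, without ligand, was incubated for 1 h on custom Agilent 4×180K protein-binding microarrays. Binding was detected with antibodies against each partner (one per run), and scanned fluorescence was regression-normalized. The binding z-scores are referenced to random human genomic background probes.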

[2] = test system: LXRa:RXRa (NR concentration 270 nM, RXRa partner concentration 90 nM)
Outline: as §1

[3] = test system: LXRa homodimer (NR concentration 270 nM)
Outline: as §1

[4] = test system: LXRb:RXRa (NR concentration 270 nM, RXRa partner concentration 90 nM)
Outline: as §1

[5] = test system: LXRb homodimer (NR concentration 270 nM)
Outline: as §1

[6] = test system: PPARa:RXRa (NR concentration 270 nM, RXRa partner concentration 90 nM)
Outline: as §1

[7] = test system: PPARg:RXRa (NR concentration 180 nM, RXRa partner concentration 90 nM)
Outline: as §1

[8] = test system: PPARg:RXRa 270nM:90nM, anti-RXR (NR concentration 270 nM, RXRa partner concentration 90 nM)
Outline: as §1

[9] = test system: PPARg:RXRa 30nM:10nM, anti-RXR (NR concentration 30 nM, RXRa partner concentration 10 nM)
Outline: as §1

[10] = test system: PPARg:RXRa 90nM:30nM, anti-RXR (NR concentration 90 nM, RXRa partner concentration 30 nM)
Outline: as §1

[11] = test system: PPARg:RXRa DBDmut IVT, anti-RXR (DBD mutation: RXRa K156A/R161A, NR concentration 270 nM, RXRa partner concentration 90 nM)
Outline: as §1

[12] = test system: PPARg:RXRa IVT, anti-PPARg (NR concentration 270 nM, RXRa partner concentration 90 nM)
Outline: as §1

[13] = test system: PPARg DBDmut:RXRa IVT, anti-PPARg (DBD mutation: PPARg1 K132A/R137A, NR concentration 270 nM, RXRa partner concentration 90 nM)
Outline: as §1

[14] = test system: PPARg DBDmut IVT, anti-PPARg (DBD mutation: PPARg1 K132A/R137A, NR concentration 270 nM)
Outline: as §1

[15] = test system: PPARg homodimer (NR concentration 180 nM)
Outline: as §1

[16] = test system: PXR:RXRa (NR concentration 270 nM, RXRa partner concentration 90 nM)
Outline: as §1

[17] = test system: PXR homodimer (NR concentration 270 nM)
Outline: as §1

[18] = test system: RARa:RXR (NR concentration 270 nM, RXRa partner concentration 90 nM)
Outline: as §1

[19] = test system: RARa homodimer (NR concentration 270 nM)
Outline: as §1

[20] = test system: RARb:RXRa (NR concentration 270 nM, RXRa partner concentration 90 nM)
Outline: as §1

Row | Sequence | PBM binding z-score [1] | PBM binding z-score [2] | PBM binding z-score [3] | PBM binding z-score [4] | PBM binding z-score [5] | PBM binding z-score [6] | PBM binding z-score [7] | PBM binding z-score [8] | PBM binding z-score [9] | PBM binding z-score [10] | PBM binding z-score [11] | PBM binding z-score [12] | PBM binding z-score [13] | PBM binding z-score [14] | PBM binding z-score [15] | PBM binding z-score [16] | PBM binding z-score [17] | PBM binding z-score [18] | PBM binding z-score [19] | PBM binding z-score [20]
1 | TCTTGAAGATCAAGCAGGTTAAGAAAGCCTGAGT | 0.132 | 0.199 | -0.36 | 0.402 | -0.998 | 0.437 | -0.324 | 1.11 | 2.96 | 1.74 | 1.28 | -0.366 | 0.0587 | -0.888 | -0.603 | 0.456 | -0.168 | 0.215 | -1.22 | 0.0323
2 | TCTGCTAGGACAACGATGGTCAGCTAATCTGCTA | -0.541 | -0.708 | -0.957 | -0.773 | -0.823 | -0.569 | -0.0545 | 0.0795 | 0.983 | 0.581 | 0.636 | -0.317 | -0.808 | -0.587 | -1.47 | -0.66 | -1.33 | -0.497 | -0.832 | 0.175
3 | CTACCAAGGTGAATAAGGTCGTTGATTACTATTC | 1.18 | 1.3 | 0.402 | 1.58 | -0.326 | 2.22 | 0.631 | 1.01 | 0.203 | 0.602 | 1.82 | 2.39 | 0.0322 | -0.387 | 0.714 | 2.37 | 2.32 | 2.44 | 0.949 | 1.71
4 | TCGAGTAGGTTGGGGGCATTCAGAATGGCGTCGA | 1.39 | 1.94 | 0.352 | 3.96 | 6.82 | 2.48 | 0.614 | 2.35 | 2.29 | 2.28 | 1.25 | 2.38 | 3.04 | 5.62 | 0.737 | 2.82 | 1.75 | 1.98 | 0.0369 | 1.6
5 | CCTAGTTGGTTAAGGTCACACACGCTATAGGTAC | 4.71 | 4.56 | 2.6 | 4.3 | 1.42 | 4.33 | 2.68 | 3.2 | 1.24 | 2.39 | 1.64 | 2.5 | 1.48 | 1.66 | 3.91 | 4.46 | 4.13 | 4.85 | 2.51 | 4.24
6 | ACTATTAGTTGACTTAGGGCAACTGATACGACGC | 0.17 | 0.0575 | 0.162 | 0.0522 | 0.38 | 0.0544 | 0.858 | 0.0451 | 0.501 | 0.431 | -0.0413 | 0.813 | 1.58 | 1.31 | 0.722 | 0.176 | 0.201 | 0.431 | 0.297 | 1.01
7 | CCTCGGAGGACAACAGGAGGTCAGAGCCGCCAGA | 0.835 | 2.03 | 1.67 | 1.17 | -0.539 | 1.92 | 0.457 | 0.136 | -0.412 | -0.258 | -0.218 | 0.369 | -1.41 | -1.45 | 1.21 | 1.72 | 0.183 | 1.99 | -0.021 | 2.92
8 | ACTAGCAGGCCAAGTTTGGGTCAGTCAAACAAAG | 0.028 | -0.244 | -0.318 | -0.0247 | -0.904 | 0.619 | -0.396 | -0.173 | -0.835 | -0.45 | 0.456 | 0.754 | -0.643 | -0.95 | -0.103 | 0.0962 | -0.463 | 0.649 | -0.408 | 1.21
9 | CCTTACGGGTCACTCCACGTTATAGCATCGGAGT | 4.04 | 3.03 | 0.131 | 2.58 | 0.341 | 4.28 | 3.02 | 3.29 | 1.1 | 2.31 | 2.55 | 3.09 | 0.675 | 0.232 | 2.03 | 2.39 | 0.155 | 3.01 | 0.911 | 3.44
10 | CCTACTGGGCTAAGGTCATTGATCAGTCAAAGCA | 3.85 | 3.94 | 1.87 | 3.49 | -0.0794 | 4.26 | 3.54 | 4.28 | 1.41 | 3.47 | 2.72 | 2.94 | -0.43 | -0.707 | 2.17 | 4.1 | 1.25 | 4.17 | -0.024 | 3.5
11 | TCATTTAGGTAAAGGTGAAAGTCGAACGATATGA | 1.18 | 1.46 | -0.167 | 1.52 | 0.32 | 3.21 | 3.2 | 4.48 | 4.39 | 4.9 | 3.05 | 3.75 | 1.29 | 2.17 | 1.2 | 1.35 | 0.193 | 1.92 | 1.42 | 2.05
12 | TCTTGAAGATCAACAGGAGGTTAAGAAAGATCGA | 0.539 | 1.27 | 0.226 | 1.15 | -0.64 | 1.41 | -0.0399 | 1.64 | 2.92 | 2.51 | 1.18 | 0.0291 | 0.0497 | 0.387 | 0.165 | 0.962 | -0.127 | 1.25 | 0.0716 | 0.816
13 | TCAGACAGGTGAAGGTGACTCAGGTACGCAGTCG | 0.795 | 0.409 | -0.133 | 0.864 | 0.128 | 1.58 | 0.781 | 2.13 | 3.51 | 2.83 | 2.42 | 1.7 | 0.953 | 0.0936 | 0.74 | 0.711 | 0.325 | 0.812 | -0.0576 | 1.62
14 | ACAGACAGGTGGTGAAGGTAACTCAGGCTATCAT | -0.0169 | -0.306 | -0.324 | -0.0742 | -0.476 | -0.288 | 0.473 | -0.194 | -0.095 | -0.321 | -0.597 | 0.0629 | -0.371 | -0.55 | 0.0722 | -0.271 | 0.0248 | -0.15 | 0.517 | -0.142
15 | ACTATTAGTTGACTTAGGGTAACCGATACGACGC | 0.985 | 1.09 | 1.21 | 0.679 | 0.748 | 0.468 | 0.907 | 0.758 | 0.442 | 0.705 | 0.838 | 0.626 | 1.67 | 1.36 | 0.663 | 0.483 | 0.517 | 0.73 | 0.861 | 0.582
